Screening data (PubChem BioAssay)
The list is not random: actives were taken first. Their share in the collection is about 8%.
MARV entry inh = qHTS for Inhibitors of binding or entry into cells for Marburg Virus | Marburg virus pseudotype entry/binding inhibition, cell-based | Potency, µM (titrated, usually from 49.2 µM), for inactives: top-dose activity change, negative = inhibition, most hits filed as inhibitors | actives 6.5% (n = 18,000)
Lassa entry = qHTS for Inhibitors of binding or entry into cells for Lassa Virus; AID 720533, 2013; actives 4.1% (n = 18,000); Lassa virus pseudotyped entry inhibition, cell-based qHTS; Potency, µM (top dose mostly 49.2 µM), for the others: at the highest dose activity change, negative = inhibition, hits mostly inhibitors
* = called active by the depositor; ? = inconclusive; . = not tested or not shown; ! = not active in a repeat; [ ] = dose if it differs, or a comment. Calls come from the whole dose curve; tested in HEK293 cells. % is set by controls: 0 for no effect and ±100 for the full control effect; potency is the fitted concentration of half-maximal effect.

SMILES | MARV entry inh | Lassa entry
COc1cccc([C@@H]2Oc3ccc(Br)cc3C(=O)[C@@H]2OC(=O)Nc2cc(OC)c(OC)c(OC)c2)c1 | 5%[8.59 µM] | -10%[8.59 µM]
Nc1ccccc1S(=O)(=O)Nc1cccc2cccnc12 | 7.1µM* | 18µM*
CC[C@@H](C)[C@H](N)C(=O)O | 4% | -3%
CN1CCCN(C(c2ccccc2)c2ccc(Cl)cc2)CC1 (configuration not stated) | 7.1µM* | 22µM*
CC(=O)Nc1ccc(C(=O)N2CCCC(c3nc(SCc4ccccn4)ncc3C)C2)cc1 (configuration not stated) | -7% | 0%
COc1c(C)c2c(c(O)c1C/C=C(\C)CCC(=O)OCCN1CCOCC1)C(=O)OC2 | 1.1µM* | 1.1µM*
Cc1ccc(CN2[C@@H](C)[C@@H](C)Oc3c(Cl)cccc3[S+]2(=O)[O-])cc1 | 14% | -7%
N#Cc1c(NC(=O)c2ccc(F)cc2)sc2c1CCCC2 | 49% | 21%
COC(=O)/C=C/C(=O)N[C@@H]1CC[C@@]2(O)[C@H]3Cc4ccc(O)c5c4[C@@]2(CCN3CC2CC2)[C@H]1O5 | 10µM* | 28µM*
COCCN1C(=O)NC(c2ccccc2)C(C(=O)OC)=C1C (configuration not stated) | 8%[8.59 µM] | -4%[8.59 µM]
N#CC(C#N)=NNc1ccc(OC(F)(F)F)cc1 | 3.2µM* | 1.3µM*
CN(C)C1CCN(CCCOc2ccc(-c3ccc(C#N)cc3)cc2)C1 (configuration not stated) | 11µM* | ?
COc1ccc([C@]23Cc4cc(OC)c(OC)cc4[C@H](O2)c2c(c4ccccc4oc2=O)O3)cc1 | 5%[8.59 µM] | 22%[8.59 µM]
COC(=O)CC=C[C@@H](C)[C@@H](C=NOCC[C@@H]1C=C[C@H](OC(C)=O)[C@@H](COC(C)=O)O1)NS(=O)(=O)c1ccc(C)cc1 | 53%[8.59 µM] | -19%[8.59 µM]
COc1ccc(C(=O)c2c(C)n(CCN3CCOCC3)c3ccccc23)cc1 | -14% | -27%
CC(C)OC(=O)[C@H](C)NC(=O)N1CCc2nc(-c3ccccc3)c3c(c2C1)CO[C@@H](C)C3 | -2%[8.59 µM] | -9%[8.59 µM]
CC(C)C[C@@H](NC(=O)OCC1c2ccccc2-c2ccccc21)C(=O)O | 9% | 14%
CCOC(=O)OC[C@H]1O[C@H](c2cc(C)cc(C)c2)C=C[C@H]1OC(=O)OCC | 2%[8.59 µM] | 4%[8.59 µM]
CC(C)C[C@@H](NC(=O)[C@@H](O)[C@H](N)Cc1ccccc1)C(=O)O | 18% | 6%
COc1ccc2cc1Oc1ccc(cc1)C[C@H]1c3c(cc4c(c3Oc3cc5c(cc3OC)CCN(C)[C@@H]5C2)OCO4)CCN1C | 1.8µM* | ?
Fc1ccc(-c2ncn(CCCN3CCOCC3)c2-c2ccncc2)cc1 | -3% | 65%
COC(=O)[C@@H]1[C@H](CCc2ccccc2)NC(=O)N(Cc2ccccc2)[C@H]1C | -24%[8.59 µM] | .
CNCC/C=C/c1cccnc1 | -4% | -23%
COC(=O)[C@H]1[C@H](C)[C@@]2(O)c3ccccc3N(C)[C@@]1(C)[C@H]2O | -25%[8.59 µM] | -14%[8.59 µM]
COc1ccc(O[C@H]2C=C[C@@H](c3ccccc3)O[C@H]2COC(=O)CCC(C)=NOCC[C@@H]2C=C[C@H](OC(C)=O)[C@@H](COC(C)=O)O2)cc1 | 33%[8.59 µM] | 5%[8.59 µM]
SMILES | MARV entry inh | Lassa entry
c1ccc(-c2[nH]ncc2-c2ccnc(-c3ccc(OCCN4CCOCC4)cc3)c2)nc1 | -19% | -14%
Cc1noc(C)c1-c1nc(N2CCOCC2)c2ccccc2n1 | 5% | -2%
CC(NC(=O)c1cc(F)ccc1F)c1nnc2n1CCN(Cc1ccc(-c3ccccc3)cc1)CC2 (configuration not stated) | -33% | ?
CN1C/C(=C/c2ccc(B(O)O)cc2)C(=O)/C(=C/c2ccc(B(O)O)cc2)C1 | 6.3µM* | 13µM*
COc1ccc(CN2C[C@]3(CO)OC(CO)C[C@H]3[S+]2(=O)[O-])cc1 (some centres not stated) | 20% | 13%
CC(=O)[C@H]1CC[C@H]2[C@@H]3CC[C@@H]4C[C@H](O)CC[C@]4(C)[C@H]3CC[C@]12C | 0% | -3%
CCCC1O[C@@H]2C[C@H]3[C@@H]4CCC5=CC(=O)C=C[C@]5(C)[C@H]4[C@@H](O)C[C@]3(C)[C@]2(C(=O)CO)O1 (some centres not stated) | -28% | 3%[17.8 µM]
N=C(N)SCCN=C(N)N | 7% | -4%
O=C(c1ccc([N+](=O)[O-])cc1)N1[C@H](COCc2ccccc2)C=CS1(=O)=O | -20% | -20%
c1cc(-c2cnn3cc(-c4ccc(OCCN5CCCCC5)cc4)cnc23)ccn1 | 13µM* | 41%
COC(=O)C1C[C@@]23C(=NN=C(SC)C2N(C)c2ccc(OC)cc23)N1C(C)=O (some centres not stated) | -33%[8.59 µM] | .
Cc1cccc(CN2CCN(C(c3ccccc3)c3ccc(Cl)cc3)CC2)c1 (configuration not stated) | 7.1µM* | ?
COC(=O)C1=C(C(=O)OC)[C@@H]2N(Cc3ccccc3)c3ccccc3[C@@]23CCC(=O)N(CC2CC2)C3=N1 | ? | -6%[8.59 µM]
CN(C(=O)Cc1ccc(Cl)c(Cl)c1)[C@H](CN1CCCC1)c1ccccc1 | 7.1µM* | 20µM*
COC(=O)N[C@@H](c1ccco1)C(C(C)=O)C(=O)OC (some centres not stated) | -27%[8.59 µM] | 6%[8.59 µM]
